From PubChem BioAssay
Shown are actives, neighbours in structure and some others; about 13% of the full set was active somewhere.
Pf growth 96h = P. falciparum growth inhibition at 96 hours; P. falciparum luciferase reporter growth, 96 h; Potency, µM (series often up to 28.7 µM), most hits filed as inhibitors; 320,000 tested, 6.9% active; AID 504834
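Delayed-death screen, second-generation endpoint: infected erythrocytes, 2% hematocrit, 0.05% parasitemia final; 96 hours at 37 C, 5% CO2; luciferase detection reagent; luminescence decrease equals reduced growth.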
HCV inhibitor = inhibitors of hepatitis C virus infection | Huh7.5.1 HCVcc-Cre infection, luciferase reporter, 44 h | Potency, µM (top dose mostly 41.8 µM), hits mostly inhibitors | 340,000 tested, 3.4% active | AID 651820
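Cells (1,000/well) were plated 4 h before compound, then infected with HCVcc-Cre virus (~0.5 moi). After 44 h further culture, infection was read as luciferase luminescence following a 15 min substrate incubation at room temperature.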
HCMV inh = inhibitors of human cytomegalovirus. AID 1259415. 410,000 tested, 4.5% active. activity change, negative = inhibition, % at 57.5 µM. HFF cells, HCMV-luciferase reporter, 72 h; hits give low values; in the data active = activity change below about -60%; inconclusive = no clear call, values can overlap the other calls; inactive = above about -39%
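After 16 h attachment at 37C, HFF cells received test compound and HCMV-luciferase (1 PFU/cell); reporter luminescence read 72 h later, data normalized against buffer-only and known inhibitor Salinomycin.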
Pf growth 48h = P. falciparum growth inhibition at 48 hours (one generation); P. falciparum luciferase growth in erythrocytes, 48 h; 310,000 tested, 5.9% active; Potency, µM (series often up to 28.7 µM), hits mostly inhibitors
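Cell-based growth assay: transgenic P. falciparum expressing firefly luciferase, cultured in red cells within RPMI 1640 containing 0.5% w/v Albumax, 24 mM bicarbonate and gentamycin. A drop in luciferase activity indicates inhibition.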
Of the large screens only hits and unclear results are named; the others gave an inactive call. Unless noted, calls come from the whole dose curve; as a rule, active = well fitted inhibition curve with a large enough effect; inconclusive = small, poorly fitted or top-dose-only effect, or another doubt; inactive = no such curve, though single readings can be large or run the other way.

O=C(Sc1cccc2cccnc12)c1ccccc1Br	Pf growth 96h 4.7µM, HCMV inh -97, Pf growth 48h 1.3µM (no result: HCV inhibitor)
COc1ccc([C@]23Cc4ccccc4C(O2)C2=C(CCCC2=O)O3)cc1	Pf growth 96h 1.51µM, Pf growth 48h inconclusive (no result: HCV inhibitor, HCMV inh)
c1ccc(-c2ccc(OCCCNC3CCCC3)cc2)cc1	HCV inhibitor 11µM, Pf growth 48h 13µM
CCc1ccc(-c2nc(CSCC(=O)NCc3ccc(C)cc3)c(C)o2)cc1	none (no result: Pf growth 96h, HCV inhibitor, Pf growth 48h)
Cc1ccccc1-c1noc(-c2ccc(N3CCCC3)c([N+](=O)[O-])c2)n1	HCMV inh -69 (no result: Pf growth 96h, HCV inhibitor, Pf growth 48h)
O=C(NC1CC(=O)N(c2ccc(Cl)cc2)C1)c1ccc(S(=O)(=O)N2CCCC2)cc1 (configuration not stated)	none (no result: Pf growth 96h, HCV inhibitor, Pf growth 48h)
CCOC(=O)C1CCN(c2ncnc3c2c(-c2ccccc2)cn3-c2ccc(C)c(Cl)c2)CC1	none (no result: Pf growth 96h, HCV inhibitor, Pf growth 48h)
CCOc1ccc(Cn2nnc(C(=O)Nc3cccc(SC)c3)c2N)cc1	none (no result: Pf growth 96h, HCV inhibitor, Pf growth 48h)
CC(=O)N1CCc2cc(S(=O)(=O)NC(Cc3ccccc3)C(=O)Nc3ccc(C)cc3C)ccc21 (configuration not stated)	none (no result: Pf growth 96h, HCV inhibitor, Pf growth 48h)
O=C(CNC(=O)c1cccc(Br)c1)N/N=C/c1ccc2c(c1)OCO2	HCMV inh -74
CCOc1ccccc1C(=O)NCCCCNC(=O)c1ccccc1OCC	HCV inhibitor inconclusive (no result: Pf growth 96h, Pf growth 48h)
O=C1NC[C@H](CCCCN2C[C@H](Cc3ccc(O)cc3)N(CC3CCCCC3)C(=O)C2=O)N(Cc2ccccc2)C1=O	HCMV inh -74.8 (no result: Pf growth 96h, HCV inhibitor, Pf growth 48h)
COc1ccccc1Nc1ccncc1[N+](=O)[O-]	Pf growth 96h inconclusive, HCMV inh -64, Pf growth 48h inconclusive
CCOCCC(=O)Nc1ccc2c(c1)c(=O)n(C)n2C/C=C/c1ccccc1	none (no result: Pf growth 96h, HCV inhibitor, Pf growth 48h)
O=C(Nc1cccnc1)c1ccccc1-c1nc(-c2ccccc2F)no1	Pf growth 96h inconclusive, HCV inhibitor inconclusive (no result: Pf growth 48h)
CCS(=O)(=O)Nc1cccc(C2=NN(S(=O)(=O)c3ccc(F)cc3)C(c3cccs3)C2)c1 (configuration not stated)	Pf growth 96h 8.28µM, Pf growth 48h inconclusive
CCC(C)[C@H](NC(=O)[C@@H]1Cc2c([nH]c3ccccc23)C2c3ccccc3C(=O)N21)C(=O)N1CCC[C@@H]1C(=O)O (some centres not stated)	Pf growth 96h 10.4µM, Pf growth 48h inconclusive
Cc1cccc(-c2nc(S(=O)(=O)c3ccc(F)cc3)c(N3CCN(c4ccccc4)CC3)o2)c1	none (no result: Pf growth 96h, HCV inhibitor, Pf growth 48h)
COc1ccc(-c2nc3scc(CCNS(=O)(=O)c4ccc(C)cc4)n3n2)cc1	none (no result: Pf growth 96h, HCV inhibitor, Pf growth 48h)
CCN1CCN(CCCN(Cc2ccco2)C(=S)Nc2ccc(C)c(Cl)c2)CC1	HCV inhibitor 8.9µM, Pf growth 48h inconclusive
COc1cc2ccccc2cc1C(=O)O	none (no result: Pf growth 96h)
COc1ccc(-c2[nH]ncc2/C=C(/C#N)C(=O)NC2CCCCCC2)cc1	Pf growth 96h inconclusive, HCV inhibitor 22µM, HCMV inh inconclusive, Pf growth 48h inconclusive
Cc1c(Cl)cccc1NC(=O)CCCCCN1C(=O)CCC1=O	none
COc1ccc(N2CC(NC(=O)C3CCCC3)CC2=O)cc1OC (configuration not stated)	none (no result: Pf growth 96h, HCV inhibitor, Pf growth 48h)
Brc1ccc2ncnc(Nc3ccc(N4CCOCC4)cc3)c2c1	HCV inhibitor inconclusive, HCMV inh -82, Pf growth 48h inconclusive
COc1ccc(Br)cc1CNC(=O)CCSCc1ccc(Cl)cc1	none (no result: Pf growth 96h, HCV inhibitor, Pf growth 48h)
C[C@@H]1CN([C@H](C)CO)C(=O)CCCn2cc(nn2)CO[C@H]1CN(C)S(=O)(=O)c1ccc(Cl)cc1	none (no result: Pf growth 96h, HCV inhibitor, Pf growth 48h)
COc1ccc(CCNC(=O)CCCn2c(SCC#N)nc3ccccc3c2=O)cc1OC	Pf growth 48h inconclusive (no result: Pf growth 96h)
O=C(N/N=C/c1ccccn1)c1ccc(Br)o1	Pf growth 96h inconclusive, Pf growth 48h inconclusive
CCOC(=O)c1ccc(C(=O)OCC)c(NC(=S)Nc2ccc([N+](=O)[O-])cc2OC)c1	Pf growth 96h 2.9µM, HCV inhibitor inconclusive
CCOc1ccc(CCNC(=O)c2cn(C)c3ccc(S(=O)(=O)N4CCCCCC4)cc3c2=O)cc1OCC	none (no result: Pf growth 96h, HCV inhibitor, Pf growth 48h)
COc1ccccc1-c1cc(C(=O)Nc2cc(C)n(Cc3ccc(Cl)cc3)n2)no1	HCV inhibitor inconclusive, Pf growth 48h 5.9µM
COc1ccc(N2CCN(C(=O)C(=O)c3cn(CC(=O)N4CCCCCC4)c4ccccc34)CC2)cc1	Pf growth 96h 10.4µM, HCV inhibitor inconclusive, Pf growth 48h inconclusive
CCOc1ccc(C(=O)Nc2ccc(N3CCN(C(C)=O)CC3)cc2)cc1[N+](=O)[O-]	none
Cc1ccc(-n2c(C)cc(/C=N/NC(=O)CN(c3ccc(C)cc3C)S(C)(=O)=O)c2C)cc1	Pf growth 96h inconclusive, Pf growth 48h 12µM
Cc1ccc(S(=O)(=O)N[C@@H](CCCCN)C(=O)CCl)cc1	Pf growth 96h 12µM, HCV inhibitor inconclusive, Pf growth 48h inconclusive
COc1cccc(NC(=O)c2oc3ccccc3c2NC(=O)COc2ccccc2C)c1	none (no result: Pf growth 96h, HCV inhibitor, Pf growth 48h)
CCC(CC)C(=O)Nc1ccc([N+](=O)[O-])cn1	Pf growth 96h inconclusive, HCMV inh -84
COc1ccc(/C=C\c2onc(C)c2S(=O)(=O)N2CCC(C(=O)Nc3cccc(OC)c3)CC2)cc1	none (no result: Pf growth 96h, HCV inhibitor, Pf growth 48h)
CCCC(=O)Nc1ccc(NC(=O)c2ccco2)cn1	Pf growth 96h 8.3µM
COc1ccc(N(CC(=O)N2CCc3ccccc3C2)S(=O)(=O)c2ccc(C)cc2)cc1Cl	none (no result: Pf growth 96h, HCV inhibitor, Pf growth 48h)
O=C(Nc1ccc2c(c1)OCO2)C1CCCCN1S(=O)(=O)c1ccc(F)cc1 (configuration not stated)	Pf growth 96h 9.28µM
CC(C)CC(=O)Nc1ccc2c(c1)oc1ccccc12	HCV inhibitor 22µM
O=C(COc1ccc(Cl)cc1Br)Nc1ccccc1N1CCCC1	Pf growth 96h inconclusive, HCV inhibitor inconclusive, Pf growth 48h inconclusive
Cn1cc(C(=O)Nc2ccc(Cl)cc2)c(C(F)(F)F)n1	HCMV inh inconclusive
Cc1ccc(Cn2c(C)c(CNCCCc3ccccc3)c(C(=O)O)c2C)cc1	none (no result: Pf growth 96h, HCV inhibitor, Pf growth 48h)
O=S(=O)(c1cc(F)ccc1F)N1CCC2(CC1)OCCO2	none
CCOC(=O)c1c(C)[nH]c(C)c1S(=O)(=O)N1CCC(C(=O)Nc2ccc(C)c(N(C)C)c2)CC1	none (no result: Pf growth 96h, HCV inhibitor, Pf growth 48h)
O=c1ccnc2n1COCS2	HCMV inh -99.9
COc1ccc(NC(=O)c2sc(=O)n(Cc3cccc(C(F)(F)F)c3)c2C)cc1OC	none (no result: Pf growth 96h, HCV inhibitor, Pf growth 48h)
O=C(c1ccc(N2CCCC2)c([N+](=O)[O-])c1)N1CCN(S(=O)(=O)c2ccccc2)CC1	Pf growth 96h inconclusive, HCV inhibitor 14µM, Pf growth 48h 10µM
